From PubChem BioAssay
MPTP inh = inhibitors of mitochondrial permeability transition pore | isolated mouse mitochondria, Ca2+ swelling absorbance, 30 min | inhibition, % at 10 µM | 360,000 tested, 1.4% active | AID 602449;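 active = inhibition of 50% or more, scaled per plate between neutral and stimulator controls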;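 note: 0% = DMSO wells given calcium and 100% = 1 mM EGTA wells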
aDG glyco act = alpha-DG glycosylation activation. Pro5-aDG cells, alpha-DG glycosylation AlphaScreen (IIH6); 0% Pro5, 100% B10-LARGE cell signal. activation, % at 10 µM. 360,000 tested, 0.22% active;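 active = activation of at least 8% versus controls, or a plate z-score of at least 8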;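 note: Pro5 are CHO cells carrying HIG-tagged alpha-DG that lacks glycosylation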
H9c2 TAG inh = triacylglycerol accumulation inhibition | H9c2 cells, Nile Red lipid (TAG) fluorescence; cells loaded with 200 µM oleic acid | inhibition, % at 12.5 µM | 230,000 tested, 0.66% active | AID 651582;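 active = pattern-corrected inhibition of lipid staining of at least 50% with the nuclear-stain viability signal not falling by more than 50%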;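 note: 0% = DMSO wells and 100% = triacsin C control wells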
NadD block = inhibitors of Staphylococcus aureus NadD; inhibition, % at 20 µM; 360,000 tested, 0.78% active; purified NadD enzyme, colorimetric absorbance read-out; in the data active = inhibition above about 26%
Rh123 counter = membrane potential counter-screen of mitochondrial pore inhibitors; shares compounds with MPTP inh; inhibition, % at 10 µM; 5,000 tested, 78% active; AID 624504; isolated mitochondria, Rhodamine 123 fluorescence; in the data active = inhibition above about 22%;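 note: 0% = DMSO vehicle and 100% = positive control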
MPTP swell DR = dose response confirmation of mitochondrial permeability transition pore inhibitors; 780 tested, 58% active; shares compounds with MPTP inh; isolated mitochondria swelling, absorbance; IC50, µM; in the data active = IC50 below about 20 µM
MPTP cs DR = counter-screen for mitochondrial permeability transition pore inhibitors, dose response; shares compounds with MPTP inh; isolated mitochondria counterscreen, fluorescence read-out; IC50, µM; 780 tested, 49% active; in the data active = IC50 below about 80 µM
* marks the source's active call; other numbers are inactive results; i = inactive; . = no result shown. This is a sample that favours compounds with a hit; in the whole collection about 2.7% have one here.

SMILES	MPTP inh	aDG glyco act	H9c2 TAG inh	NadD block	Rh123 counter	others
Cc1cc(C)c2oc(-c3ccc(C)c(NC(=S)NC(=O)c4cccs4)c3)nc2c1	4	0	.	28	.
N#CC1=C2SCN(Cc3ccco3)CN2C(=O)CC1c1ccccc1F (configuration not stated)	-1	0	.	2	.
CC1CCCN(S(=O)(=O)c2ccc(C(=O)Nc3ccccc3-c3nc4ccccc4[nH]3)cc2)C1 (configuration not stated)	90*	0	.	5	3	MPTP swell DR=7.2*;MPTP cs DR=4.2*
CCCCn1c(N)c(-c2nc3ccccc3s2)c2c([N+](=O)[O-])nn(CC)c(=O)c21	92*	0	.	6	-5	MPTP swell DR=20*;MPTP cs DR=18*
Cc1ccc(SC/C(O)=C(\C#N)c2nc3ccccc3s2)cc1	94*	0	10	2	91*
CN1CCN(c2cc3c(c4c2[nH]c2ccccc24)C(=O)CC(C)(C)C3)CC1	84*	2	54*	-1	-42
Cc1ccc(C(=O)NCCc2ccncc2)cc1	-2	0	.	-1	.
COC(=O)c1nc(NC(=O)c2ccccc2Cl)n[nH]1	1	0	.	10	.
CC1(C)CC(=Cc2cc(O)ccc2[N+](=O)[O-])C(=O)c2ccccc21	91*	0	3	-5	94*
COc1cc2c(C#N)c(N3CCCCC3)nc(N)c2c(N)n1	-6	0	2	7	.
O=C(/C=C/c1ccccc1)NC(NC(=S)Nc1ccc(Cl)cc1)C(Cl)(Cl)Cl (configuration not stated)	99*	3	-16	18	58*
COC(=O)c1c(NC(=O)COc2ccc(Cl)cc2)sc2c1CC(C)(C)NC2(C)C	2	-1	137	-11	.
O=[N+]([O-])c1ccc(NC(=S)NCCc2ccc(F)cc2)cc1	100*	0	.	-4	81*
CN1CCN(c2ncnc3c2c(-c2ccccc2)cn3-c2ccc(F)cc2)CC1	80*	0	11	-15	-5	MPTP swell DR=20*;MPTP cs DR=>80
O=C(O)c1cccc2c1C(=O)c1ccc(-c3ccc(F)cc3OCc3ccccc3)cc1S2(=O)=O	2	0	3	14	.
COc1ccc(N2CCN(S(=O)(=O)c3ccc4c(c3)CCCC4)CC2)c([N+](=O)[O-])c1	79*	2	.	9	79*
CC1(C(=O)NS(=O)(=O)C2CC2)CCN(C(=O)c2ccccc2F)C1 (configuration not stated)	0	0	6	0	.
CC1(C)CC(=O)C(C2C3=C(CC(C)(C)CC3=O)Oc3c(Br)cc(Br)cc32)=C(O)C1 (configuration not stated)	82*	0	.	11	95*
O=[N+]([O-])c1cc(-n2cnnn2)ccc1N1CCC(Cc2ccccc2)CC1	75*	1	.	-5	57*
COc1ccc(Cl)cc1S(=O)(=O)N(C)CC(=O)NCc1ccc2c(c1)OCO2	0	0	.	-5	.
CCOc1cc(NC(=S)Nc2ccc(Cl)cc2)c(OCC)cc1NC(C)=O	73*	0	9	5	100*
N=C(N)SCc1cn(-c2ccccc2)nc1-c1ccc(Br)cc1	76*	-1	140	7	-10
Cc1cccc(C)c1NC(=O)C1(C)CSCC(=O)N1CCCN1CCOCC1 (configuration not stated)	0	0	.	.	.
Cc1ccc(C(=O)NCC(=O)NCC(=O)OCc2ccc(Oc3ccc([N+](=O)[O-])cc3)cc2)cc1	51*	2	.	-7	52*
Cc1cccc(NC(=O)NC(C)CCc2ccccc2)c1 (configuration not stated)	64*	0	.	-3	73*
SMILES	MPTP inh	aDG glyco act	H9c2 TAG inh	NadD block	Rh123 counter	others
O=C(C1CCCCC1)N1CCC2CC1c1cc(Cl)ccc12 (configuration not stated)	1	0	-18	2	.
C/C(N)=C(/C#N)C(=O)COC(=O)c1ccc(OCC2CCCO2)cc1 (configuration not stated)	0	0	.	1	.
CCN(CC)C(=O)C1=C(C)N(CCC2=CCCCC2)C(=O)C(CC(=O)NCCN2CCOCC2)C1 (configuration not stated)	-1	0	5	-3	.
O=C1NC[C@@H](CCCCN2C[C@H](Cc3ccc(O)cc3)N(CCc3ccccc3)C(=O)C2=O)N(CCc2ccccc2)C1=O	-1	0	.	9	.
O=C(NCc1ccc2c(c1)OCO2)c1cc(-c2cc(Cl)ccc2O)n[nH]1	64*	0	-4	-6	62*
COc1cc2c(cc1NC(=S)Nc1cccc(C(F)(F)F)c1)oc1ccccc12	94*	0	3	5	80*
COC(=O)C1(NC(=O)CNC(=O)OCc2ccccc2)CCCC1	0	0	-15	-3	.
CC(C#N)N1CCN(S(=O)(=O)c2ccc3c(c2)CCC3)CC1 (configuration not stated)	-1	0	3	-4	.
Cc1cc(Nc2ccccc2)nc(NCc2ccccc2)n1	90*	1	-16	2	92*
COc1cc(C=C2C(=O)OC(C)(C)OC2=O)cc(Cl)c1OCC(=O)Nc1ccccc1	-1	0	.	1	.
O=C(NCCCn1cccn1)c1cc(COc2ccccc2)on1	0	0	3	0	.
CC1CCCCC12NC(=O)N(CC(=O)N1CCc3ccccc3C1)C2=O (configuration not stated)	0	1	6	1	.
NCc1ccccc1	-4	0	-4	0	.
Cc1ccc(NC(=O)C(C)c2ccc([N+](=O)[O-])cc2)cc1Cl (configuration not stated)	80*	2	.	-7	87*
NC(=O)N/N=C/c1ccc([N+](=O)[O-])o1	-1	1	-2	0	.
Cc1ccc(-c2nc3cccnc3o2)cc1NC(=O)COc1ccc(C(C)(C)C)cc1	85*	0	-20	1	23*
COC(=O)C1(C(=O)OC)C2CCCCC2N(S(=O)(=O)c2ccc(C)cc2)[C@@H]1CC(C)=O (some centres not stated)	0	0	.	.	.
NC(=O)c1ccc(N2CCN(S(=O)(=O)c3ccccc3)CC2)c([N+](=O)[O-])c1	73*	2	-31	1	21*
CCOC(=O)c1ccc(NC(=O)c2cccc(S(=O)(=O)N3c4ccccc4CC3C)c2)s1 (configuration not stated)	74*	0	.	13	73*
Cc1cc(Cl)c(S(N)(=O)=O)cc1OCC(=O)NC1CCCCC1	1	0	-2	-7	.
CC(=O)Nc1ccc(C23CC4CC(CC(C4)C2)C3)cc1	1	0	.	-1	.
S=C(NCCc1ccc(Cl)cc1)Nc1ccc(Cl)cc1Cl	86*	0	6	6	86*
Cc1csc(N=Nc2ccc(N(C)C)cc2)[n+]1[O-]	68*	0	21	-14	-22	MPTP swell DR=i;MPTP cs DR=>80
CCN(CC)c1ccc(/C=C/c2ccc3ccc(OC)cc3[n+]2CC)cc1	64*	0	.	7	63*
COC(=O)c1ccc(CNCC(O)COc2ccc(-c3ccccc3)cc2)cc1 (configuration not stated)	89*	0	.	-2	-4	MPTP swell DR=8.8*;MPTP cs DR=>80
Cc1cccc(NC(=S)NC(C)CCc2ccccc2)c1 (configuration not stated)	30	2	.	-1	.
O=C1COc2ccc(S(=O)(=O)N3CCCC3)cc2N1	0	0	.	-2	.
O=S(=O)(Nc1nc2ccccc2nc1N1CCN(c2ccccc2F)CC1)c1ccc(Cl)cc1	79*	0	-11	19	88*
